From paper PMC4336329 (PLoS ONE, 2015)
Hit rate of the full screen: of about 310,000 compounds, about 14,000 (4.5%) showed an effect of 50% or more. Effects have a minus sign here. The list comes from a sample in which strong results are over-represented; it also holds similar structures and randomly drawn compounds.

Target: human ether-à-go-go-related gene (hERG) potassium channel (human, UniProt Q12809)
Assay: primary screen, population patch clamp on CHO cells stably expressing hERG; higher = less effect of the substance
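Note: peak tail current of the secondary pulse compared with the same well before compound.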

Chain of human ether-à-go-go-related gene (hERG) potassium channel (Q12809 whole entry, looked up): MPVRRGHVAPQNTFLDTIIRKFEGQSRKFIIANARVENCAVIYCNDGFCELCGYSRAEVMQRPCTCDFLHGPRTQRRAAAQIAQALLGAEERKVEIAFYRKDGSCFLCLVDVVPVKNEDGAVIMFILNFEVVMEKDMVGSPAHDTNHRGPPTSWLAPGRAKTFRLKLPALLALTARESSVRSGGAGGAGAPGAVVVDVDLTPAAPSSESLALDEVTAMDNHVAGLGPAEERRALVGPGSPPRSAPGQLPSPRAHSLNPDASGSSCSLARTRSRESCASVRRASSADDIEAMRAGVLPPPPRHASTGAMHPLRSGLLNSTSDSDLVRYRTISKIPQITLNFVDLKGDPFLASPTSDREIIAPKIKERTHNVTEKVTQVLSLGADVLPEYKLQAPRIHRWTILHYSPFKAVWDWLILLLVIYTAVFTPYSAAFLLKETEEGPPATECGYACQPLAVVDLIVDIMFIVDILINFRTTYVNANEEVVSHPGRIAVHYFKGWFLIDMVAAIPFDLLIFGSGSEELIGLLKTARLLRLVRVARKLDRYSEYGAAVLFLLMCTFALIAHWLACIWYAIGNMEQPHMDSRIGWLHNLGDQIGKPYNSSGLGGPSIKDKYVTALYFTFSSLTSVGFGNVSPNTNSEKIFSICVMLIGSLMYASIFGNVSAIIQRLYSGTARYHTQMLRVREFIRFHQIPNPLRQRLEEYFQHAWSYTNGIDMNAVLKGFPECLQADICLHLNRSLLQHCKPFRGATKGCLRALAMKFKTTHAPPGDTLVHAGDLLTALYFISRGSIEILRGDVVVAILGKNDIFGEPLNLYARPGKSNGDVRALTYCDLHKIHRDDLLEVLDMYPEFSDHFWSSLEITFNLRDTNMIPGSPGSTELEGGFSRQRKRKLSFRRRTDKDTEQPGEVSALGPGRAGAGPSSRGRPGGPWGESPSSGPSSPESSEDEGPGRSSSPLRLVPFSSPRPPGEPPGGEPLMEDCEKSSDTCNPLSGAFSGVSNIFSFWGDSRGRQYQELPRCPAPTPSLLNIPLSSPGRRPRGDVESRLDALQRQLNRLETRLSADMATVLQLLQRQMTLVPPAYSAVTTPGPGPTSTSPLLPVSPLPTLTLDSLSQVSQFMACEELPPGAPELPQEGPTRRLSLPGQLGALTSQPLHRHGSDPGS

Compound | hERG current change (%, negative = inhibition) at 10uM [%]
NC(=O)C1CCN(c2oc(-c3ccc(F)cc3)nc2S(=O)(=O)c2ccccc2)CC1 | -17.4
Cc1cc2nnc(SCC(=O)Nc3cccc(S(=O)(=O)N4CCOCC4)c3)n2c2ccccc12 | -14.4
CSc1nc2n(n1)C(c1cccc(F)c1)C(C(=O)Nc1ccc(C)cc1C)=C(C)N2 (centres unmarked) | -0.769
CC(C(=O)N1CCCC1)N(C)CC(=O)Nc1cccc(F)c1 (centres unmarked) | -0.435
COc1cc(/C=C2/SC(=O)NC2=O)ccc1OC(=O)c1ccco1 | -0.00422
O=C([O-])c1ccc(-[n+]2c(-c3ccccc3)cc(-c3ccccc3)cc2-c2ccccc2)cc1 | -0.807
C=CCNC(=O)c1ccccc1NC(=O)C1CCN(S(=O)(=O)c2ccc(SC)cc2)CC1 | -70
O=C(CSc1nc2ccccc2nc1N1CCOCC1)Nc1ccccc1F | -4.19
Cc1cc(C)c(OCCCCNCc2ccccc2)c(Cl)c1.O=C(O)C(=O)O | -68.5
COc1ccc(COCC(O)CN(Cc2ccccc2)C(C)C)cc1OC (centres unmarked) | 0.398
Cc1ccc2nc(N3CCN(c4ccccc4F)CC3)c(C=O)c(=O)n2c1 | -70.1
Cc1cc(=O)c2ccc3ccccc3c2[nH]1 | 7.45
CCCCN(Cc1ccco1)C(=O)Cn1ncc2c(=O)oc3ccc(C)cc3c21 | 13.2
C=CCOC(=O)/C(=C\c1ccccc1)NC(=O)c1ccco1 | 1.97
O=C(Nc1ccc(Cl)cc1C(=O)c1ccccc1)c1ccccc1 | 3.76
CCOC(=O)C1(Cc2ccccc2)CCN(C2Cc3ccccc3C2)CC1 | -66.4
COc1ccc2nc(C)cc(Nc3cccc(C(=O)O)c3)c2c1 | 21.7
CC1CCN(CCCCOc2cccc(Br)c2)CC1.O=C(O)C(=O)O | -69
CC(=O)Nc1ccc(OCCOc2ccc([N+](=O)[O-])cc2)cc1 | 0.991
C#CCOCCOCCOCCNc1nc(N2CCN(C(=O)[C@H](CCC(=O)O)n3cc(C(N)[C@H](C)CC)nn3)CC2)nc(N2CCN(C(=O)[C@H](Cc3ccc(O)cc3)n3cc(C(N)[C@H](C)CC)nn3)CC2)n1.Cl (some centres unmarked) | 7.62
CCOC(=O)c1ccccc1NC(=O)c1cccc([N+](=O)[O-])c1 | 12.5
CCCNc1c(NS(=O)(=O)c2ccc(C)c(C)c2)c(=O)oc2ccccc12 | -30.6
O=C(CSC1=Nc2ccccc2C2=NC(CC(=O)NC3CCCCC3)C(=O)N12)NCc1ccco1 (centres unmarked) | -29.9

Compound | hERG current change (%, negative = inhibition) at 10uM [%]
Cc1oc(-c2ccc(Cl)cc2)nc1CN1CCC(C(=O)NCCCN2CCCC2=O)CC1 | -33.9
Cc1ncoc1C(=O)Nc1cccc(Cl)c1 | -7.91
Cc1cc(Nc2c(C)n(C)n(-c3ccccc3)c2=O)c2ccccc2n1 | -20.3
COc1cccc(OC)c1C(=O)OCC(=O)NCC(C)C | 24.7
O=C(Nc1ccccc1)Nc1cc(S(=O)(=O)N2CCOCC2)ccc1N1CCCC1 | -71
CCOC(=O)C(NC(=O)Nc1cccc(C)n1)(OCC(F)(F)F)C(F)(F)F (centres unmarked) | 5.06
COC(=O)c1sccc1-n1cccc1C(=O)C(=O)N1CCOCC1 | -78.3
O=C(O)C(=O)O.Oc1ccccc1CN1CCC(C(O)(c2ccccc2)c2ccccc2)CC1 | -68.5
COc1ccccc1C(=O)NNC(=O)c1ccc(C)cc1 | 9.24
COc1cc(OC)c(C(=O)Nc2ccncc2)cc1OC | 7.83
CC1CC2(CC(C)(C(=O)CSc3nc4ccccc4s3)OC2=O)C(=O)O1 (centres unmarked) | -1.16
CCOc1cc(/C=N/NC(=O)c2nn(C)cc2Br)ccc1OCc1ccccc1 | 5.59
Cc1nc(Sc2ccc(Cl)cc2)c(C#N)c(C)c1[N+](=O)[O-] | 6.1
CCOC(=O)C1(Cc2cccc(F)c2)CCN(CC2CC2)CC1 | -33.4
Cc1ccc(NC(=O)C(C)OC(=O)Cn2cnc3ccccc3c2=O)cc1 (centres unmarked) | -12.4
CCN(CC(=O)NCc1ccc(Cl)cc1)C(=O)/C=C/c1cccs1 | -49.1
O=C(NCCCc1ccccc1)c1ccccc1O | -0.415
CCOC(=O)c1ccc2ncc(C(=O)OCC)c(NCCN3CCOCC3)c2c1 | -48.5
Cn1nnc2cc(C(=O)NCc3ccco3)ccc21 | 1.15
Cc1ccccc1C(=O)Nc1c2c(nc3ccccc13)CCCC2 | -5.54
Cl.OC(COc1ccccc1)CN1CCN(CC(O)COc2ccccc2)CC1 (centres unmarked) | -61.7
Cc1nnc2ccc(-c3ccc(NS(=O)(=O)c4ccc(F)cc4F)cc3)nn12 | -25.2
COc1ccc(-n2c(SCC(=O)NNC(=O)c3ccccc3C)nnc2-c2ccncc2)cc1 | -7.21

Compound | hERG current change (%, negative = inhibition) at 10uM [%]
COc1ccc(N2CCN(C(CNS(=O)(=O)c3cccs3)c3cccnc3)CC2)cc1 (centres unmarked) | -72.5
COc1ccc(C(=O)C2CCCN(C3Cc4ccccc4C3)C2)cc1OC (centres unmarked) | -76.6
Cc1sc(NC(=O)CN2CCN(c3ccccn3)CC2)c(C#N)c1C | 2.51
CN(C)c1ccc(S(=O)(=O)N2CCCCC2)cc1NC(=O)C1CSC2(C)CCC(=O)N12 (centres unmarked) | -22.3
CCOC(=O)CNC(=S)N(Cc1ccccc1F)C1CCCCC1 | -73
CCc1cc(=O)oc2cc(C)cc(OCC(=O)NC3CCN(Cc4ccccc4)CC3)c12 | -36
Cc1ccccc1C(=O)NC1CCN(CC(=O)NCc2ccc(F)cc2)CC1 | -44.2
CCOC(=O)c1cc(C)sc1NC(=O)CSc1nccn1C | -19.9
CCOC(=O)NC1(C(F)(F)F)N=C(c2ccccc2)NC1=O (centres unmarked) | 4.77
Cc1ccccc1-c1nc2cc(N)ccc2o1 | -15.6
FC(F)(F)c1cccc(OCCN2CCN(Cc3ccccc3)CC2)c1.O=C(O)C(=O)O | -40.8
CC(C)Cc1ccc(S(=O)(=O)N2CCN(C(=O)c3ccco3)CC2)cc1 | -11.1
N#Cc1ccccc1/C=N/Nc1nc(-c2ccccc2)c2cc(Br)ccc2n1 | -67.4
O=C(c1ccc(Oc2ccc([N+](=O)[O-])cc2Cl)cc1)N1CCCC1 | -32.2
COc1ccc(OC)c(/C=N/N2CCN(c3ccc(Cl)cc3)CC2)c1 | 8.58
Cc1ccc(S(=O)(=O)NNC(=O)c2sccc2-n2cccc2)cc1 | -21.7
COc1c(C)cc(C(=O)C2CCCN(C(=O)c3cc(C)nc(C)n3)C2)cc1C (centres unmarked) | 7.89
COc1cccc(CNC(=O)CCC2CCCN(C(=O)C3CCOCC3)C2)c1 (centres unmarked) | 1.51
Cc1ccccc1-c1nnc(SCC(=O)NCc2ccc3c(c2)OCO3)n1C | -8.1
Cc1nc2ccccc2c(=O)n1Cc1ccc([N+](=O)[O-])cc1 | -74.4
O=C(O)CCC(=O)N1CCN(c2nc(-c3ccccc3)c3ccccc3n2)CC1 | 13.7
Br.NC1(N)OC(CN2C(=O)c3ccccc3C2=O)CS1 (centres unmarked) | -5.75
COCCN1C(=O)C(=O)/C(=C(/O)c2ccc(S(=O)(=O)N3CCOCC3)cc2)C1c1ccc(O)cc1 (centres unmarked) | 3.78

Compound | hERG current change (%, negative = inhibition) at 10uM [%]
O=C(c1cccc(Cl)c1)C1CCCN(Cc2ccc(N3CCNC3=O)cc2)C1 (centres unmarked) | -43.7
CCOC(=O)c1c(NC(=O)CSc2nc3ccccc3o2)sc(C)c1C | 19.4
CN1CCN(C(=S)Nc2ccc([N+](=O)[O-])cc2)CC1 | -23.1
Cc1sc(NC(=O)CN(Cc2ccccc2)C(=O)C(C)C)c(C(N)=O)c1C | -0.293
Clc1cccc(OCCCCN2CCCCC2)c1 | -36.6
CC(=O)c1ccc(N2CCN(S(=O)(=O)c3ccc4c(c3)NC(=O)CC(=O)N4)CC2)cc1 | 13.4
CCCCOc1ccc(CSC(=N)N)cc1Cl.Cl | -21.9
Cc1sc2nc3ccc(NCc4ccco4)nn3c(=O)c2c1C | -21.7
O=C(CC1C(=O)NCCN1Cc1ccc(Cl)c(F)c1)NCC1CCOCC1 (centres unmarked) | 9.07
CC(NC(=O)c1ccc(S(=O)(=O)N(C)C)cc1)c1ccc(-n2ccnc2)cc1 (centres unmarked) | -74
O=C(NCCCN1CCCC1=O)C1CCN(S(=O)(=O)c2cccc(Cl)c2Cl)CC1 | -18.7
CC(O)CNc1nc2ccccc2n1-c1ncnc2sc3c(c12)CCC3 (centres unmarked) | -55.5
Cc1ccc(OCc2nc(C#N)c(N3CCN(Cc4ccccc4)CC3)o2)cc1 | -6.23
COc1cc(NC(=O)CCN2CCN(Cc3ccccc3)CC2)cc(OC)c1 | -20.1
CNCC(=O)N1CCN(c2ncc(C(F)(F)F)cc2Cl)CC1.Cl | -22.3
COc1ccc(NC(=O)N(CCCN2CCOCC2)Cc2cccnc2)c(OC)c1 | 5.99
COCCCNC(=O)C1CCC(CNS(=O)(=O)c2ccc(C)cc2)CC1 (centres unmarked) | 14
Cc1ccc(C)c(N2CCN(C(=O)c3ccc(CS(=O)Cc4cccc(Cl)c4)o3)CC2)c1 (centres unmarked) | -6.6
CCc1ccc(-c2nn(-c3ccccc3C)cc2C(=O)N2CCN(C3CCS(=O)(=O)C3)CC2)cc1 (centres unmarked) | -1.98
COc1ccc(NC(=S)NC2CC3CCCC(C2)N3C2CC2)cc1 (centres unmarked) | -41.3
